# Results published in PubChem BioAssay (Tox21).
# Results filed as inconclusive are left out. Entries that show only a call come without a potency. A number with no mark means an inactive call. The source made the active and inactive calls. Unless noted, calls come from the whole dose curve; as a rule, active = well fitted curve in the direction sought with a large enough effect in the repeat runs; inconclusive = weak or mixed curves; inactive = no such curve, though single readings can be large; an effect the other way counts as inactive or inconclusive.
# Experiments:
# [1] = qHTS assay to identify aromatase inhibitors - cell viability counter screen (AID 743084);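 note: cells stimulated with testosterone during compound exposure; nearly all actives have a fitted effect of over 55% in size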
# [2] = biological target: Aryl hydrocarbon receptor (Homo sapiens) (UniProt P35869); experiment: qHTS assay to identify small molecule that activate the aryl hydrocarbon receptor (AhR) signaling pathway (AID 743085); note: nearly all actives have a fitted effect of over 15% in size; note: potency is the fitted concentration of half-maximal effect;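 for activation: HG2L7.5c1 human HepG2 liver cells with stably integrated DRE-driven firefly reporter; series mostly up to about 70 µM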
# Aryl hydrocarbon receptor (Homo sapiens), sequence (P35869 whole entry, looked up): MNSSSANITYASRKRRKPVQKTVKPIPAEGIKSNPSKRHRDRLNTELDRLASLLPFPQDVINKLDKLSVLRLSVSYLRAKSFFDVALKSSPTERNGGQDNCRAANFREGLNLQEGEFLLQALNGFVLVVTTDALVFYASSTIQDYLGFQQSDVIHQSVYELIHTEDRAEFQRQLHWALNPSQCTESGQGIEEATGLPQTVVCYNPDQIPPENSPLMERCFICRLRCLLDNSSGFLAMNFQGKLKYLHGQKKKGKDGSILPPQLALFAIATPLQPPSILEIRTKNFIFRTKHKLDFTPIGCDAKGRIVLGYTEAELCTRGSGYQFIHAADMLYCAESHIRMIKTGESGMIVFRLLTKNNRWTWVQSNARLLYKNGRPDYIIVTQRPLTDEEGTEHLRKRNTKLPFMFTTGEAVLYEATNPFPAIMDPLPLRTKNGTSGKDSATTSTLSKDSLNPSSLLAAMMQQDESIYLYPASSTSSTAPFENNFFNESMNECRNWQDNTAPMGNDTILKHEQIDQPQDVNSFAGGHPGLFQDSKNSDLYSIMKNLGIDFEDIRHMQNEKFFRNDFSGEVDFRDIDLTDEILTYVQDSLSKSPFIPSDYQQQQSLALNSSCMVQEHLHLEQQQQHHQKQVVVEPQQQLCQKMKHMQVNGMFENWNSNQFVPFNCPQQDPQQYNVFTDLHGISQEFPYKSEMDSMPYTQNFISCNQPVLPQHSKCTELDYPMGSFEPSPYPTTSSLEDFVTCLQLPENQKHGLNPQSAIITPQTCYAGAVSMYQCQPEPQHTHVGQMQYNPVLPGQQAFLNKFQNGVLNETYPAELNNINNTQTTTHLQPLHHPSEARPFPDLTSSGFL
# Procedure, shortened: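 HepG2 cells (HG2L7.5c1) stably carrying a firefly luciferase reporter driven by 20 dioxin responsive elements were exposed to compound for 24 h at 37C after a 5 h settling period; luminescence rise (ONE-Glo) indicated activation.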
# [3] = qHTS assay to identify small molecule that activate the aryl hydrocarbon receptor (AhR) signaling pathway - cell viability counter screen (AID 743086);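 note: HepG2 liver cells carrying the AhR DRE luciferase reporter; series mostly up to about 70 µM; nearly all actives have a fitted effect of over 45% in size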
# Procedure, shortened: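 Cytotoxicity counter screen: CellTiter-Fluor signal (30 min, 37 C) in 4000 HepG2 cells/well carrying the DRE-luciferase reporter, following 24 h compound exposure at 37 C.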
# [4] = biological target: Peroxisome proliferator-activated receptor gamma (Homo sapiens) (UniProt P37231); experiment: qHTS assay to identify small molecule agonists of the peroxisome proliferator-activated receptor gamma (PPARg) signaling pathway (AID 743094; active = well fitted activation curve with a large enough effect in the signal ratio in the repeat runs, not every such curve was filed as active; the % refers to the signal ratio)
# Peroxisome proliferator-activated receptor gamma (Homo sapiens), sequence (P37231 whole entry, looked up): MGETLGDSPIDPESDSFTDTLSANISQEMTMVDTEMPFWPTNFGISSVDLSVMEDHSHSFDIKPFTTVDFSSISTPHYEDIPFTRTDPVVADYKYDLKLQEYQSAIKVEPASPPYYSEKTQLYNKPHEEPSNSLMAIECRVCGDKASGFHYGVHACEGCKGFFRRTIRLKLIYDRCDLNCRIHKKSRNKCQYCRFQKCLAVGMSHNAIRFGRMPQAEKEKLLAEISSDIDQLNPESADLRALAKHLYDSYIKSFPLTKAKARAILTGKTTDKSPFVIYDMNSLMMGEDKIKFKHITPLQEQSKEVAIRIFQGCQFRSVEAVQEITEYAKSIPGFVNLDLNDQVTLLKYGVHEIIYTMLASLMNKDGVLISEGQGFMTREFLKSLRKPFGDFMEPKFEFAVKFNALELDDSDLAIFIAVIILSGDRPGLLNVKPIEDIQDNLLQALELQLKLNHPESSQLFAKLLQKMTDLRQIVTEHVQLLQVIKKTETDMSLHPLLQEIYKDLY
# Procedure, shortened: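 Agonist activity was taken from a beta-lactamase reporter (FRET substrate, 1 h at room temperature) in HEK293H cells carrying a PPARg UAS-bla construct. Compounds in DMSO were incubated 17 h at 37C after a 5 h cell pre-incubation.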
# [5] = qHTS assay to identify small molecule antagonists of the peroxisome proliferator-activated receptor gamma (PPARg) signaling pathway - cell viability counter screen (AID 743194); note: nearly all actives have a fitted effect of over 55% in size
# Procedure, shortened: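 Viability was measured as CellTiter-Glo luminescence in GeneBLAzer PPARg UAS-bla HEK293H cells. These cells had been exposed 17 h at 37 C to compounds together with rosiglitazone at 50 nM final, with the beta-lactamase readout taken in the same wells.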
# [6] = qHTS assay for small molecule agonists of the antioxidant response element (ARE) signaling pathway (AID 743202; active = well fitted activation curve with a large enough effect in the signal ratio in the repeat runs, not every such curve was filed as active; the % refers to the signal ratio; note: potency is the fitted concentration of half-maximal effect)
# Procedure, shortened: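 Beta-lactamase reporter activity, read as fluorescence intensity, reflects ARE/Nrf2 pathway induction in HepG2 cells after 16 h compound exposure at 37 C; substrate loading was 2 h at room temperature.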
# [7] = qHTS assay for small molecule agonists of the antioxidant response element (ARE) signaling pathway - cell viability counter screen (AID 743203; calls by dose curve; note: nearly all actives have a fitted effect of over 55% in size)
# Procedure, shortened: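 Viability counter screen: CellTiter-Glo luminescence, read after 30 min at room temperature, in ARE-bla HepG2 wells. Compound exposure lasted 16 h at 37C/5% CO2, following a 5 h pre-incubation of the cells after plating.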
# [8] = qHTS assay for small molecule activators of the heat shock response signaling pathway - cell viability counter screen (AID 743209); note: nearly all actives have a fitted effect of over 50% in size
# Procedure, shortened: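 Cytotoxicity counter screen run in the same wells as the heat-shock bla reporter assay: HeLa HSE-bla cells, 5 h compound exposure at 37 C, viability read by CellTiter-Glo luminescence.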
# [9] = qHTS assay for small molecule activators of the heat shock response signaling pathway (AID 743210; active = well fitted activation curve with a large enough effect in the signal ratio in the repeat runs, with a control signal flat, not every such curve was filed as active; the % refers to the signal ratio;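 note: HeLa cells with beta-lactamase reporter driven by heat shock elements; series mostly up to about 63 µM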)
# Procedure, shortened: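 Fluorescence from a cleaved B/G FRET substrate (2.5 h, room temp) reports HSE-driven beta-lactamase in HeLa cells treated 5 h at 37 C with DMSO-dissolved compounds.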
# [10] = qHTS assay to identify small molecule agonists of the peroxisome proliferator-activated receptor delta (PPARd) signaling pathway - cell viability counter screen (AID 743211); note: nearly all actives have a fitted effect of over 55% in size
# Procedure, shortened: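 PPARd-bla HEK293H cells (UAS-beta-lactamase reporter) were treated with compounds for 17 h at 37 C. Viability was then read in the same wells by CellTiter-Glo luminescence after 30 min at room temperature.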
# [11] = biological target: Peroxisome proliferator-activated receptor delta (Homo sapiens) (UniProt Q03181); experiment: qHTS assay to identify small molecule agonists of the peroxisome proliferator-activated receptor delta (PPARd) signaling pathway (AID 743212; calls by dose curve)
# Peroxisome proliferator-activated receptor delta (Homo sapiens), sequence (Q03181 whole entry, looked up): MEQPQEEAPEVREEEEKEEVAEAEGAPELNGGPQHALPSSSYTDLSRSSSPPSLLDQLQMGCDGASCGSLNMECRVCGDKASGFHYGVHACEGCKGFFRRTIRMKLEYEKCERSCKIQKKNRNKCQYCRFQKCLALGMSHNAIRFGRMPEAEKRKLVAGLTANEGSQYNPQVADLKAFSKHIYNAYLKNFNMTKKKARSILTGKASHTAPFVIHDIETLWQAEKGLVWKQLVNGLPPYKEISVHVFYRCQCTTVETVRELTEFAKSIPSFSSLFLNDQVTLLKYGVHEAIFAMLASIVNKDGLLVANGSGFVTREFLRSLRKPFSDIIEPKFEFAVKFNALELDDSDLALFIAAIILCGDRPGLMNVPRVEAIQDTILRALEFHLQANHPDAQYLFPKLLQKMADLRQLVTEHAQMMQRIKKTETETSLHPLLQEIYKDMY
# Procedure, shortened: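 Steps: seed PPARd-bla HEK293H cells; incubate 5 h, 37 C, 5% CO2; add compounds in DMSO; incubate, 37 C; add LiveBLAzer B/G FRET substrate; hold 2 h at room temperature; measure fluorescence.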
# [12] = qHTS assay to identify small molecule antagonists of the peroxisome proliferator-activated receptor delta (PPARd) signaling pathway - cell viability counter screen (AID 743213); note: nearly all actives have a fitted effect of over 50% in size
# Procedure, shortened: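 Cytotoxicity counter screen: CellTiter-Glo luminescence read 30 min after addition, in the same wells as the reporter assay. There, PPARd UAS-bla HEK293H cells (3000/well) were treated 17 h at 37 C with compound and 300 nM L165041.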
# [13] = biological target: Peroxisome proliferator-activated receptor delta (Homo sapiens) (UniProt Q03181); experiment: qHTS assay to identify small molecule antagonists of the peroxisome proliferator-activated receptor delta (PPARd) signaling pathway (AID 743215; active = well fitted inhibition curve with a large enough effect in the signal ratio in the repeat runs, not every such curve was filed as active; the % refers to the signal ratio;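 note: cells stimulated with agonist L165041 at 300 nM final during compound exposure; series mostly up to about 62 µM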)
# Procedure, shortened: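 Agonist L165041 (300 nM final) added with compound to PPARd-bla HEK293H UAS-bla reporter cells; 17 h incubation at 37 C. Read-out: LiveBLAzer FRET substrate, 2 h at room temperature, fluorescence intensity.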
# [14] = qHTS assay to identify small molecule agonists of the farnesoid-X-receptor (FXR) signaling pathway - cell viability counter screen (AID 743218); note: nearly all actives have a fitted effect of over 45% in size
# Procedure, shortened: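 Viability counter screen in the same wells: CellTiter-Glo luminescence, 30 min room-temperature incubation, measured after the beta-lactamase read. Cells were GeneBLAzer FXR-UAS-bla HEK 293T, compound-treated 16 h at 37C.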
# [15] = qHTS assay to identify small molecule antagonists of the farnesoid-X-receptor (FXR) signaling pathway - cell viability counter screen (AID 743221; active = well fitted cell-killing curve with a large enough effect in the repeat runs, not every such curve was filed as active; note: nearly all actives have a fitted effect of over 50% in size)
# Procedure, shortened: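 FXR-UAS-bla HEK 293T cells were treated with test compounds plus chenodeoxycholic acid (50 uM final) for 16 h at 37 C. Cell viability in the same wells was then read as CellTiter-Glo luminescence after 30 min at room temperature.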
# [16] = biological target: Vitamin D3 receptor (Homo sapiens) (UniProt P11473); experiment: qHTS assay to identify small molecule agonists of the vitamin D receptor (VDR) signaling pathway (AID 743222; calls by dose curve)
# Vitamin D3 receptor (Homo sapiens), sequence (P11473 whole entry, looked up): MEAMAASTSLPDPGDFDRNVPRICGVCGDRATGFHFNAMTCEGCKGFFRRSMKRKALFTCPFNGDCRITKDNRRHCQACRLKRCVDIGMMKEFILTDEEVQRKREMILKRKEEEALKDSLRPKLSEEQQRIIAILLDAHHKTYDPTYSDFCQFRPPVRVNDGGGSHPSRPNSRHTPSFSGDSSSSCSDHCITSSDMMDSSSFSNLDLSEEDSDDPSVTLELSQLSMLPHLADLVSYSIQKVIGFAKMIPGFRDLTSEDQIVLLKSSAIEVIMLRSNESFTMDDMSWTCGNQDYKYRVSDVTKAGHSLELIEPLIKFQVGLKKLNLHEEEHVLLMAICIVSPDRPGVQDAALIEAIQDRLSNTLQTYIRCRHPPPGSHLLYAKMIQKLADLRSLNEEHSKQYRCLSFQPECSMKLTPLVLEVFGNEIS
# Procedure, shortened: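 Agonist mode, beta-lactamase reporter: fluorescence from LiveBLAzer B/G FRET substrate (2 h, room temperature) read after 16 h compound treatment at 37 C of VDR-bla cells, which were pre-incubated 4 h after seeding.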
# [17] = biological target: Vitamin D3 receptor (Homo sapiens) (UniProt P11473); experiment: qHTS assay to identify small molecule antagonists of the vitamin D receptor (VDR) signaling pathway (AID 743223; active = well fitted inhibition curve with a large enough effect in the signal ratio in the repeat runs, not every such curve was filed as active; the % refers to the signal ratio)
# Procedure, shortened: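 VDR-bla cells were plated, incubated 4 h at 37C, then given compound and 1alpha,25-dihydroxyvitamin D3 (3 nM final). After 16 h at 37C, LiveBLAzer B/G FRET substrate was added for 2 h at room temperature and fluorescence read.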
# [18] = biological target: Bile acid receptor (Homo sapiens) (UniProt Q96RI1); experiment: qHTS assay to identify small molecule antagonists of the farnesoid-X-receptor (FXR) signaling pathway (AID 743217; active = well fitted inhibition curve with a large enough effect in the signal ratio in the repeat runs, not every such curve was filed as active; the % refers to the signal ratio)
# Bile acid receptor (Homo sapiens), sequence (Q96RI1 whole entry, looked up): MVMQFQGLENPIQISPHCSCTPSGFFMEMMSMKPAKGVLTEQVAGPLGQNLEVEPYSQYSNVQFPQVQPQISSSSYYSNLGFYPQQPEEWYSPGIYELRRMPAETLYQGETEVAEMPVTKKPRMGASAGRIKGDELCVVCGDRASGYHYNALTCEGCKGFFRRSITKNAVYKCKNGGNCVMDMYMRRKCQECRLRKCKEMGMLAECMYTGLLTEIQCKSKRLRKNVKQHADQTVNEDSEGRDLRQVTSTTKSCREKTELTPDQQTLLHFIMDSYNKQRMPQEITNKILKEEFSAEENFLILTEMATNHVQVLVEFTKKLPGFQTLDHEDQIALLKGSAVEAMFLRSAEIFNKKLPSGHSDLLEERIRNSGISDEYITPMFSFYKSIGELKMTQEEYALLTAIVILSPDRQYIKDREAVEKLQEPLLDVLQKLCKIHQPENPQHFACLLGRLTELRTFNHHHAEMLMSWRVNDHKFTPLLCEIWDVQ
# Procedure, shortened: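 Antagonist mode: chenodeoxycholic acid at 50 uM final stimulates a UAS-driven beta-lactamase reporter in HEK 293T FXR-bla cells during 16 h, 37C compound exposure. Read-out is FRET substrate fluorescence after 2 h at room temperature.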
# [19] = biological target: Bile acid receptor (Homo sapiens) (UniProt Q96RI1); experiment: qHTS assay to identify small molecule agonists of the farnesoid-X-receptor (FXR) signaling pathway (AID 743220; active = well fitted activation curve with a large enough effect in the signal ratio in the repeat runs, not every such curve was filed as active; the % refers to the signal ratio)
# Procedure, shortened: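 FXR-UAS-bla HEK 293T cells carrying a UAS-driven beta-lactamase reporter were plated for 5 h at 37C/5% CO2, then exposed to DMSO-dissolved Tox21 10K compounds for 16 h at 37C. A LiveBLAzer B/G FRET substrate was loaded for 2 h at room temperature before fluorescence reading.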
# [20] = biological target: Peroxisome proliferator-activated receptor gamma (Homo sapiens) (UniProt P37231); experiment: qHTS assay to identify small molecule antagonists of the peroxisome proliferator-activated receptor gamma (PPARg) signaling pathway (AID 743191; calls by dose curve; note: series mostly up to about 63 µM; nearly all actives have a fitted effect of over 30% in size)
# Procedure, shortened: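 Beta-lactamase reporter under UAS control in HEK293H PPARg-bla cells; compound treatment 17 h at 37C. Read-out: fluorescence intensity after 1 h room-temperature incubation with LiveBLAzer B/G FRET substrate.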
SMILES,Potency [1],Potency [2],Potency [3],outcome [4],Potency [5],Potency [6],outcome [7],outcome [8],outcome [9],Potency [10],outcome [11],Potency [12],outcome [13],outcome [14],Potency [15],outcome [16],outcome [17],outcome [18],outcome [19],outcome [20]
CCCCCCCCN(C)CCCCCCCC,inactive,inactive,inactive,inactive,inactive,inactive,inactive,inactive,inactive,inactive,inactive,inactive,inactive,inactive,inactive,inactive,inactive,–,–,–
COCCOC(=O)CC#N,inactive,inactive,inactive,inactive,inactive,inactive,inactive,inactive,inactive,inactive,inactive,inactive,inactive,inactive,inactive,–,–,–,–,–
CC(=O)N[C@@H](CCC(N)=O)C(=O)O,inactive,inactive,inactive,inactive,inactive,inactive,inactive,inactive,inactive,inactive,inactive,inactive,inactive,–,inactive,–,inactive,inactive,inactive,–
COC(=O)c1ccc(C(=O)OC)c(C(=O)OC)c1,inactive,inactive,inactive,inactive,–,inactive,inactive,inactive,inactive,inactive,inactive,inactive,inactive,–,inactive,–,–,–,–,inactive
CN(C)CCn1nnnc1SCC1=C(C(=O)O)N2C(=O)[C@@H](NC(=O)Cc3csc(N)n3)[C@H]2SC1,inactive,inactive,inactive,inactive,–,–,inactive,inactive,inactive,inactive,inactive,inactive,inactive,inactive,inactive,inactive,inactive,inactive,inactive,inactive
COc1cccc(OC)c1,inactive,inactive,inactive,inactive,inactive,inactive,inactive,inactive,inactive,inactive,inactive,inactive,inactive,inactive,inactive,inactive,inactive,inactive,inactive,–
CC(=O)c1ccc(C)cc1,inactive,inactive,inactive,inactive,inactive,inactive,inactive,inactive,inactive,inactive,inactive,inactive,inactive,inactive,inactive,–,inactive,–,–,–
C[C@H](O)C(=O)Nc1c(I)c(C(=O)NC(CO)CO)c(I)c(C(=O)NC(CO)CO)c1I,inactive,inactive,inactive,inactive,inactive,inactive,inactive,inactive,inactive,inactive,inactive,inactive,inactive,–,inactive,inactive,inactive,–,–,–
CC1=CC(=O)CCC1,inactive,inactive,inactive,inactive,–,inactive,inactive,inactive,inactive,inactive,inactive,inactive,–,inactive,inactive,–,–,–,–,inactive
C[N+](C)(C)CC[N+]1(C)Cc2c(Cl)c(Cl)c(Cl)c(Cl)c2C1,inactive,inactive,inactive,inactive,–,–,inactive,inactive,inactive,inactive,inactive,inactive,inactive,inactive,inactive,inactive,inactive,–,–,inactive
OCC(CO)(CO)COCC(CO)(CO)CO,inactive,inactive,inactive,inactive,–,inactive,inactive,inactive,inactive,inactive,–,inactive,–,inactive,inactive,inactive,inactive,inactive,inactive,inactive
Cn1cnc2c(=O)[nH]c(N)nc21,inactive,inactive,inactive,inactive,inactive,inactive,inactive,inactive,inactive,inactive,inactive,inactive,inactive,inactive,inactive,inactive,inactive,–,–,–
CCCCCC[C@@H](CCC)C(=O)O,inactive,inactive,inactive,inactive,inactive,inactive,inactive,inactive,inactive,inactive,–,inactive,–,inactive,inactive,inactive,inactive,–,–,–
Cc1nccn1CC1CCc2c(c3ccccc3n2C)C1=O (configuration not stated),inactive,inactive,inactive,inactive,inactive,inactive,inactive,inactive,inactive,inactive,–,inactive,–,inactive,inactive,inactive,inactive,–,–,–
Nc1ccn(C2CO[C@H](CO)O2)c(=O)n1 (some centres not stated),inactive,inactive,inactive,inactive,inactive,inactive,inactive,inactive,–,inactive,–,inactive,–,–,inactive,–,inactive,inactive,inactive,–
[O-][N+](=Nc1ccccc1)c1ccccc1,inactive,30.6 µM (active),inactive,inactive,inactive,6.86 µM (active),inactive,inactive,inactive,inactive,inactive,inactive,–,inactive,inactive,–,–,–,–,–
NS(=O)(=O)c1cc2c(cc1C(F)(F)F)NC(Cc1ccccc1)NS2(=O)=O (configuration not stated),inactive,inactive,inactive,inactive,inactive,inactive,inactive,inactive,inactive,inactive,inactive,inactive,–,–,inactive,inactive,inactive,–,–,–
CC1CCN(CCCC(=O)c2ccc(F)cc2)CC1,inactive,inactive,inactive,inactive,inactive,inactive,inactive,inactive,inactive,inactive,–,inactive,–,inactive,inactive,–,–,inactive,inactive,–
Cc1ncc(CSSCc2cnc(C)c(O)c2CO)c(CO)c1O,inactive,inactive,inactive,inactive,inactive,inactive,inactive,–,–,inactive,inactive,inactive,inactive,inactive,inactive,inactive,inactive,inactive,inactive,–
CCC(C)OC(=O)N1CCCCC1CCO (configuration not stated),inactive,inactive,inactive,inactive,inactive,inactive,inactive,inactive,inactive,inactive,inactive,inactive,–,–,inactive,–,inactive,inactive,inactive,–
Nc1nc(F)nc2c1ncn2[C@@H]1O[C@H](CO)[C@@H](O)[C@@H]1O,inactive,inactive,inactive,inactive,inactive,–,inactive,inactive,inactive,inactive,inactive,inactive,inactive,inactive,inactive,–,–,–,–,–
CCCc1ccc(N)cc1,inactive,inactive,inactive,inactive,inactive,inactive,inactive,inactive,inactive,inactive,inactive,inactive,inactive,–,inactive,inactive,inactive,–,–,–
COC(=O)CCCC(=O)O,inactive,inactive,inactive,inactive,inactive,–,inactive,inactive,inactive,inactive,inactive,inactive,inactive,–,inactive,inactive,–,–,–,–
CCCCCCC(=O)OCC,inactive,inactive,inactive,inactive,inactive,–,inactive,inactive,inactive,inactive,inactive,inactive,inactive,–,inactive,inactive,inactive,–,–,–
Nc1cc(C(Cl)=C(Cl)Cl)c(S(N)(=O)=O)cc1S(N)(=O)=O,inactive,inactive,inactive,inactive,inactive,inactive,inactive,inactive,inactive,inactive,–,inactive,–,inactive,inactive,–,–,–,–,–
CC1=CC(C)C(C=O)C(C)C1 (configuration not stated),inactive,inactive,inactive,inactive,inactive,inactive,inactive,inactive,inactive,inactive,–,inactive,–,inactive,–,inactive,inactive,inactive,inactive,–
NS(=O)(=O)c1cc2c(cc1Cl)NC(CSCc1ccccc1)=NS2(=O)=O,inactive,inactive,inactive,inactive,inactive,–,inactive,inactive,inactive,inactive,inactive,inactive,inactive,inactive,inactive,inactive,inactive,inactive,–,–
